Among all 68,000 compounds or so, about 2,700 (4%) showed an effect of 50% or more. The entries come from a sample that favours strong results as a whole.

In the test the test system is Plasmodium berghei. Put plainly: Screen against P. berghei liver stage (PbLuc), transformed with Luciferase, at 2uM. It counts as functional, HepG2. Conditions: tested at 2 uM.
Turning to `Cc1oc(CN(C)C(=O)c2ccc(C(F)(F)F)cc2)cc1C(=O)O`, the INHIBITION is listed as 40.4%.

`Cc1cnc(CN2CCCC2c2noc(C(C)C)n2)cn1` (stereo not drawn): the INHIBITION is 13.86%.

In the case of `Cn1c(N2CC[C@H](O)C2)nc2cc(C(N)=O)ccc21`, the INHIBITION was 26.7%.

As for `CS(=O)(=O)c1cccc(C(N)c2ccc(F)cc2)c1` (stereo not drawn), the INHIBITION is on record as -19.35%.

In the case of `CSCC(=O)N(C)Cc1cnn(-c2ccc(F)cc2)c1`, the INHIBITION is recorded as -9.65%.

As for `Cc1cnn(CC2CCCN2C(=O)c2ccccc2-n2cccn2)c1` (stereo not drawn), the INHIBITION worked out at 76.38%.

For `Cc1nc(C2CCCN2C(=O)c2cc3c(s2)CCC3)no1` (stereo not drawn), the INHIBITION is 16.89%.

Consider `Cc1cccc(NC(=O)[C@@H]2CCCN2CC(=O)Nc2ccccc2)n1`, for which the INHIBITION is listed as -32.35%.

On to `CCN1CC(CN(C)c2cc(C)nc(N)n2)Oc2ccccc21` (stereo not drawn), for which the INHIBITION amounted to -10.39%.

As to `Cc1cnn(CC2CCCN2c2ncnc3ccsc23)c1` (stereo not drawn), the INHIBITION was found to be 53.33%.

In the case of `Cc1nc(C)n(CC2CN(CCOc3ccc(C#N)cc3)CCO2)n1` (stereo not drawn), the INHIBITION is on record as 50.05%.

For `Cc1noc(C)c1-c1cc(CC2CCN(C(=O)c3cc[nH]n3)C2)ncn1` (stereo not drawn), the INHIBITION was -15.34%.

With `CN(Cc1cnc(N)nc1)C(=O)c1coc(COc2cccc(F)c2)n1`, the INHIBITION worked out at 51.31%.

On to `CN(CC(=O)NC(C)(C)C)Cc1nc(-c2ccccc2)c[nH]1`, for which the INHIBITION is on record as -20.91%.

With `CCCS(=O)(=O)N1CC(=O)N(Cc2cccc(OC)c2OC)CC(O)C1` (stereo not drawn), the INHIBITION is -13.32%.

As for `CN(C)C(=O)c1ccc(C2CCCN2C(=O)CCC2=NNC(=O)CC2)s1` (stereo not drawn), the INHIBITION is on record as -11.64%.

Turning to `CN(Cc1ccco1)Cc1cncc2c1CCN(S(C)(=O)=O)C2`, the INHIBITION was 51.94%.

Take `COCC(=O)N1CC(=O)c2sc(Nc3ccc(F)cc3F)nc2C1`: the INHIBITION came out at -0.83%.

With `c1csc(-c2nc(CNCCn3cccn3)cs2)c1`, the INHIBITION is 4.18%.

For `Cc1ccc2nc(C3CCCN3Cc3nnc(C)s3)[nH]c2c1` (stereo not drawn), the INHIBITION is on record as 78.16%.

Turning to `O=C(CN(C1=NCCCCC1)c1ccc(Cl)cc1)c1ccccc1`, the INHIBITION is -65.06%.

`Cc1cc(NCCOCCS(C)(=O)=O)nc2ccccc12`: the INHIBITION is 53.16%.

As to `Cc1ccc2cc(C3(O)CCN(C(=O)[C@@H]4CCCCN4)CC3)ccc2n1`, the INHIBITION was determined as 53.98%.

Turning to `CC(c1nc(C(C)(C)C)no1)N1CCC(N2CCCC2)CC1` (stereo not drawn), the INHIBITION is recorded as 4.52%.

`CCCOc1cc(C)ccc1NC(=O)NCCNC(C)=O`: the INHIBITION was -3.26%.

As for `COCCN1C[C@H]2CN(C(=O)c3ccc4c(c3)OCO4)CCN2C1=O`, the INHIBITION is -2.66%.

On to `CCc1ncc2c(n1)CN(Cc1nnc(C(C)C)o1)CC2`, for which the INHIBITION turned out to be 46.76%.

With `CN(C)Cc1nn(C)c2c1CCN(C(=O)c1cccnc1)C2`, the INHIBITION was found to be 47.97%.

For the compound `Cc1ccc(OCCCNC(=O)NC(C)c2nncn2C)cc1` (stereo not drawn), the INHIBITION is reported as -10.5%.

On to `CCc1nc(C)c(C(=O)NCC2COc3cc(OC)ccc3C2)o1` (stereo not drawn), for which the INHIBITION was 76.56%.

Consider `CCc1nnc2n1CCN(C(=O)C(C)COCc1ccccc1)C2` (stereo not drawn), for which the INHIBITION is reported as -32.2%.

For the compound `Cc1nn(CC(=O)Nc2cccc(F)c2)c(N)c1C#N`, the INHIBITION is recorded as -33.61%.

Consider `CNC(=O)C1(C)CCCN1Cc1cnn(C)c1C` (stereo not drawn), for which the INHIBITION was 18.15%.

On to `Cc1cnc(-c2nc(-c3cccc(CN4CCOCC4)c3)no2)cn1`, for which the INHIBITION was 15.74%.

On to `COc1nc2ccn(CCc3scnc3C)c(=O)c2cc1C#N`, for which the INHIBITION was 0.31%.

For the compound `Cc1cnc2[nH]c(C(F)(F)F)c(CN3CCCC(CO)C3)c2c1` (stereo not drawn), the INHIBITION is reported as 18.87%.

Regarding `Fc1cccc(C(NCc2ncc[nH]2)c2ccccc2)c1` (stereo not drawn), the INHIBITION is reported as 14.52%.

With `CN1CCCC(c2cccc(-c3cccc(Cl)c3)n2)C1` (stereo not drawn), the INHIBITION came to 51.5%.

With `O=S(=O)(NC1CCC12CCN(CC1CC1)CC2)c1ccccc1` (stereo not drawn), the INHIBITION turned out to be -3.36%.

Regarding `COCCN1C[C@H]2[C@@H](C1)N(C(=O)CCc1ccccc1)CC[C@H]2OC`, the INHIBITION is 25.02%.

`COc1ccnc(N2CCN(C(=O)c3csc(C)n3)CC2)n1`: the INHIBITION was -2.99%.

Regarding `Cc1cc(C)n2ncc(CN3CCC(n4cc(CCO)nn4)CC3)c2n1`, the INHIBITION is given as 31.51%.

As for `COc1ccccc1CC(=O)NC1CCCc2cn[nH]c21` (stereo not drawn), the INHIBITION is -1.29%.

In the case of `Cc1cccc(CN2CCC3(CCN(c4ccccn4)C3)C2=O)c1` (stereo not drawn), the INHIBITION was 17.39%.

As for `Cc1noc2nc(C3CCN(CC4CCCCC4)CC3)cc(C(F)F)c12`, the INHIBITION came to -7.7%.

For the compound `Cc1cc(C)cc(C(C)NCc2nnc(C)s2)c1` (stereo not drawn), the INHIBITION is recorded as 38.67%.

As to `CC(C)c1nc(CN2CCN(C(C)c3nc(C4CC4)no3)CC2)no1` (stereo not drawn), the INHIBITION is listed as -42.32%.

On to `Cc1ccc(C(=O)N2CCC3(CCN(c4ccsc4)C3=O)C2)cn1` (stereo not drawn), for which the INHIBITION is given as 52.66%.

For `Cc1cc(C)n(C2=NC(NCCCO)c3c(sc4c3CCCC4)N2)n1` (stereo not drawn), the INHIBITION turned out to be 30.54%.

As to `N#Cc1cccnc1NCCc1cc(F)cc2c1OCOC2`, the INHIBITION is given as 4.68%.

`CN(C)c1nc(N)nc(CN2CCC(c3ccccc3)CC2)n1`: the INHIBITION is 29.6%.

`CC(C(=O)Nc1ccnn1C(C)C)N1CCN(Cc2ccon2)CC1` (stereo not drawn): the INHIBITION is on record as 62%.

`CCOCCCNC(=O)NCc1c(C)nn(C)c1C`: the INHIBITION is given as 6.4%.

Source of the values: ChEMBL document CHEMBL4513216, “Probing the Open Global Health Chemical Diversity Library for Multistage-Active Starting Points for Next-Generation Antimalarials” (ACS Infect Dis, 2020).
